Reference: PubChem BioAssay
Activity calls are given as the source filed them. Unless noted, no rule for the calls is given here.

How the values were obtained:
[1] = system: XIP peptide (Xip251-270) binding; assay: XIP fragment 251-270 binding compounds – biochemical, small-molecule microarray, fluorescence 635/667 nm, 0.1 µg/mL protein, primary screen (AID 1182); details: fluorescent protein binding, 635 nm, higher = more signal, called active from +8 up or from −8 down
[2] = system: XIP peptide (Xip251-270); assay: compounds binding XIP fragment 251-270 – biochemical, small-molecule microarray, fluorescence 635/667 nm, 0.5 µg/mL protein, primary screen (AID 1183); details: fluorescence 635 nm, higher = more signal
[3] = blood-stage malaria parasite viability loss – strain 3D7, DAPI fluorescence, 100 nL, primary screen (AID 1184);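 also: parasites grown inside human red blood cells in medium with human serum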; details: P. falciparum 3D7 growth, 3 d, higher = more signal
[4] = biological target: Homeobox protein Hox-A13 (Mus musculus) (UniProt Q62424); assay: disruptors of Hoxa13 oligonucleotide interaction – biochemical, fluorescence polarization, labeled oligonucleotide, primary screen (AID 1185); details: Hoxa13:DNA binding, 15 min, higher = more signal, called active from +8 up or from −8 down
Sequence of Homeobox protein Hox-A13 (Mus musculus) (Q62424 whole entry, looked up): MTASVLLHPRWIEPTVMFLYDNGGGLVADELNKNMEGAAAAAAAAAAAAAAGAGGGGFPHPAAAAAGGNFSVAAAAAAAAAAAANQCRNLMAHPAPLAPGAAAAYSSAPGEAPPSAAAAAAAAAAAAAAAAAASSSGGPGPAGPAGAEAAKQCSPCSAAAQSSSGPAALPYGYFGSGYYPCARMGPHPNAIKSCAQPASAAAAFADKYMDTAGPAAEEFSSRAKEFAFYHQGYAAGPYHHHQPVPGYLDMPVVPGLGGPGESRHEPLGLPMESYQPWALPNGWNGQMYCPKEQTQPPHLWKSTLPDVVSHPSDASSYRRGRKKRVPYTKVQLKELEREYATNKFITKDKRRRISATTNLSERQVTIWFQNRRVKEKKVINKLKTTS

[5] = blockers of DNA damage checkpoint Chk1 activation – imaging, HeLa, hydroxyurea, phospho-Chk1 antibody, percent positive cells, primary screen (AID 1186); details: hydroxyurea-induced phospho-Chk1 immunofluorescence imaging, higher = more signal
[6] = blockers of DNA damage checkpoint Chk1 activation – imaging, HeLa, hydroxyurea, phospho-Chk1 nuclear intensity, primary screen (AID 1187); details: hydroxyurea-induced phospho-Chk1 immunofluorescence imaging, higher = more signal

Structure (SMILES) | composite z-score [1] | composite z-score [2] | z-score [3] | z-score [4] | z-score [5] | z-score [6]
O=C1OCCC=C[C@H]2OC34C=CCN(Cc5ccccc5)C(=O)[C@H]3N(CCCO)C(=O)[C@@H]4C12 (some centres not stated) | 0.17 (inactive) | -0.461 | -2.21 | -4.21 (inactive) | -0.16 (inactive) | -0.035 (inactive)
CC(=O)NCCCC[C@@H]1NC(=O)[C@@H]2C[C@H](C(=O)NCCCCCCNC(=O)CS)[C@H](c3ccc(O)cc3)N2C1=O | 0.757 (inactive) | 0.596 | 0.648 | -5.16 (inactive) | 0.34 (inactive) | 0.0918 (inactive)
C=CCC(OC(C)=O)[C@@H]1[C@@H](N(Cc2cccc3ccccc23)C(=O)c2ccc(C)cc2)c2cc(OCCCO)ccc2N1C(=O)Cc1ccc(OC)cc1 (some centres not stated) | -0.262 (inactive) | -0.241 | -0.805 | -0.287 (inactive) | -0.446 (inactive) | -0.126 (inactive)
COC(=O)C[C@H]1O[C@]2(C(=O)N(Cc3ccccc3)c3ccc(NC(C)=O)cc32)[C@@H](C)[C@@H]1[Si](C)(C)c1ccc(OC)cc1 | 0.337 (inactive) | 0.27 | -3.05 | -3.04 (inactive) | 0.918 (inactive) | 0.536 (inactive)
CC(C)OC(=O)CC(=O)CC(O)c1ccc(C#N)cc1 (configuration not stated) | 3.17 (inactive) | 0.21 | 0.393 | -0.306 (inactive) | -1.26 (inactive) | -1.44 (inactive)
[N-]=[N+]=Nc1ccccc1[C@H]1OC(c2ccc(OCCCO)cc2)=N[C@@]1(CCS(=O)(=O)c1ccccc1)C(=O)O | 0.835 (inactive) | 0.824 | -1.46 | -4.02 (inactive) | 0.189 (inactive) | 0.222 (inactive)
C=CC[C@@H](OC(=O)Nc1ccc(OC)cc1)c1ccc(O)c2ccccc12 | 1.08 (inactive) | 0.737 | -0.166 | -0.5 (inactive) | 0.311 (inactive) | 0.626 (inactive)
O=C1C2C=CC(C(O)c3cccs3)N(Nc3ccccc3F)C2C(=O)N1c1ccccc1 (configuration not stated) | -0.238 (inactive) | 0.111 | 0.669 | -4.17 (inactive) | -0.143 (inactive) | -0.299 (inactive)
Cc1cc(C)cc(N2C(=O)CS(=O)(=O)C2c2cccc([N+](=O)[O-])c2)c1 (configuration not stated) | 2.64 (inactive) | 0.0376 | 0.494 | -0.0181 (inactive) | -0.0327 (inactive) | 0.353 (inactive)
COc1ccc(CCN2C(=O)[C@@]3(Cc4ccccc42)c2ccccc2C(=O)N(Cc2ccccc2Cl)[C@H]3c2ccc(CO)cc2)cc1 | -0.227 (inactive) | 0.285 | -1.37 | -0.482 (inactive) | -0.214 (inactive) | -0.322 (inactive)
COCCOC(=O)N1C(=O)[C@@]2(c3cc(C#CCC(C(=O)OC)C(=O)OC)ccc31)[C@H](c1ccc(O)cc1)N1[C@H](c3ccccc3)[C@H](c3ccccc3)OC(=O)[C@H]1[C@@H]2C(N)=O | 1.39 (inactive) | 0.619 | -0.486 | -3.8 (inactive) | 0.676 (inactive) | 0.98 (inactive)
O=C1O[C@@H](c2ccccc2)[C@@H](c2ccccc2)N2[C@@H](c3ccc(O)cc3)[C@]3(C(=O)Nc4ccc(C#CC5(O)CCCCCC5)cc43)[C@@H](C(=O)N3CCCCCCC3)[C@H]12 | 1.51 (inactive) | 0.855 | -0.667 | 1.7 (inactive) | -0.129 (inactive) | -0.0414 (inactive)
CC(C)C[C@@H]1NC(=O)[C@@H]2C[C@H](C(=O)NCCCCCC[N+](C)(C)C)[C@H](c3ccc(O)cc3)N2C1=O | 1.5 (inactive) | 0.535 | 0.727 | -2.3 (inactive) | -0.525 (inactive) | -0.124 (inactive)
CCCN1C(=O)[C@]2(COC(c3ccc(OCCCO)cc3)=N2)Cc2ccccc21 | 1.71 (inactive) | 0.42 | -0.755 | -6.01 (inactive) | -0.0155 (inactive) | 0.239 (inactive)
COc1ccccc1CN1C(=O)c2ccccc2[C@@H](C(=O)NCCN2CCOCC2)[C@@H]1c1ccc(CO)cc1 | -0.0758 (inactive) | 0.853 | -1.86 | -4.64 (inactive) | 0.193 (inactive) | 0.531 (inactive)
COCCOC(=O)N1C(=O)[C@@]2(c3cc(C#CC4=CCCCC4)ccc31)[C@H](C(=O)N1CCc3cc(OC)c(OC)cc3C1)[C@H]1C(=O)O[C@H](c3ccccc3)[C@H](c3ccccc3)N1[C@@H]2c1ccccc1OCCO | 0.0851 (inactive) | 0.544 | -2.23 | 2.24 (inactive) | -0.0513 (inactive) | 0.226 (inactive)

Structure (SMILES) | composite z-score [1] | composite z-score [2] | z-score [3] | z-score [4] | z-score [5] | z-score [6]
CC(=O)C1=CCC(c2ccccc2)N(S(=O)(=O)c2ccc(C)cc2)C1 (configuration not stated) | 0.651 (inactive) | 0.473 | -1.33 | -3.89 (inactive) | 0.532 (inactive) | 0.216 (inactive)
Cc1ccc([C@H]2[C@H](C(=O)O)[C@H](Sc3ccccc3)[C@@H](C(C)C)N2S(=O)(=O)c2ccc(C)cc2)cc1 | 2.49 (inactive) | 0.787 | -0.619 | -6 (inactive) | 0.237 (inactive) | -0.0069 (inactive)
CC(=CC1CCCCC1)[C@@H](NC(=O)c1ccc(C(F)(F)F)cc1)c1ccc(-c2ccccc2)cc1 | -0.138 (inactive) | -0.569 | -0.0178 | -1.48 (inactive) | 0.191 (inactive) | 0.498 (inactive)
CCOC(=O)C1=CC[C@@H](c2ccccc2)N(S(=O)(=O)c2ccc(C)cc2)[C@H]1C(=O)OCC | 0.414 (inactive) | -0.404 | -0.799 | -5.23 (inactive) | 0.0256 (inactive) | -0.831 (inactive)
CC(C)c1ccc(NN2C(C(O)c3ccc(N(C)C)cc3)C=CC3C(=O)N(c4ccccc4)C(=O)C32)cc1 (configuration not stated) | -0.0313 (inactive) | 0.618 | -0.286 | -2.2 (inactive) | 0.148 (inactive) | -0.072 (inactive)
COCCOC(=O)N1C(=O)[C@@]2(c3ccccc31)[C@H](c1ccc(O)cc1)N1[C@H](c3ccccc3)[C@H](c3ccccc3)OC(=O)[C@H]1[C@@H]2C(=O)N1CCc2cc(OC)c(OC)cc2C1 | 1.46 (inactive) | 0.794 | -1.27 | -1.87 (inactive) | 0.043 (inactive) | 0.361 (inactive)
COC(=O)c1ccc(C(O)C2C=CC3C(=O)N(C)C(=O)C3N2NC(=O)OC(C)(C)C)o1 (configuration not stated) | 3.49 (inactive) | 0.789 | 0.926 | -1.46 (inactive) | -0.0792 (inactive) | -0.0828 (inactive)
NC(=O)NCC#Cc1ccc2c(c1)[C@]1(C(=O)N2)[C@H](C(=O)N2CCCCCCC2)[C@H]2C(=O)O[C@H](c3ccccc3)[C@H](c3ccccc3)N2[C@@H]1c1ccc(OCCO)cc1 | 0.98 (inactive) | 0.246 | -0.922 | -15.8 (active) | 0.109 (inactive) | 0.309 (inactive)
CCCCC=C[C@@H](NC(=O)c1cccs1)c1ccccc1 | -0.0837 (inactive) | -0.513 | -0.414 | -3.05 (inactive) | -0.483 (inactive) | -0.695 (inactive)
NCCCCCNC(=O)[C@H]1C[C@H]2C(=O)NCC(=O)N2[C@H]1c1cccc(OCCO)c1 | 0.228 (inactive) | 0.781 | 0.222 | -1.68 (inactive) | 0.0838 (inactive) | 0.179 (inactive)
CCC(CC)C(O)C1C=CC2C(=O)N(c3ccccc3)C(=O)C2N1Nc1ccc(C#N)cc1 (configuration not stated) | 0.132 (inactive) | 0.799 | 0.324 | -1.39 (inactive) | 0.288 (inactive) | 0.192 (inactive)
C=CCC(OC(C)=O)[C@@H]1[C@@H](N(Cc2cc3ccccc3o2)C(=O)c2ccc(C)cc2)c2cc(OCCCO)ccc2N1C(=O)c1ccc2ccccc2c1 (some centres not stated) | -0.014 (inactive) | -0.152 | -0.585 | -1.33 (inactive) | -0.252 (inactive) | 0.0758 (inactive)
CS(=O)(=O)CCOC(=O)C1=CC(c2ccc(CO)cc2)=CC(C2CC2)N(Cc2cc3c(cc2Br)OCO3)C=C1C(=O)OCCS(C)(=O)=O (configuration not stated) | 0.0295 (inactive) | 0.639 | -2.58 | -2.94 (inactive) | -0.572 (inactive) | -0.534 (inactive)
CN1C(=O)C2C(C1=O)C1C=C(CCCO)C2C(c2cccs2)N1C (configuration not stated) | -0.119 (inactive) | -0.0427 | 0.404 | -9.72 (active) | 0.207 (inactive) | -0.0851 (inactive)
O=c1cccc(C=Cc2ccccc2)o1 | -0.707 (inactive) | -0.764 | -0.907 | -0.516 (inactive) | -0.0971 (inactive) | -0.0437 (inactive)
O=C1OCC=C[C@H]2OC34C=CCN(c5ccc(Cl)cc5)C(=O)[C@H]3N(CCCCCCO)C(=O)[C@@H]4[C@@H]12 (some centres not stated) | -0.513 (inactive) | -1.03 | -0.358 | -4.21 (inactive) | -0.181 (inactive) | -0.0007 (inactive)
